Test results: PubChem BioAssay AID1159580 (chemical genetic matrix, 2015)
In all, about 5,500 compounds went through this assay and about 2,000 (36%) were called active. Inconclusive results (about 18%) are left out. No stated cut-off is given here; in the data, active means normalized growth mostly below about 0.91 (no sharp cut-off); inconclusive means no clear call, values can overlap the other calls; inactive means mostly above about 0.92. The list shows a part of the results.

Assay: chemical genetic growth profiling, strain panel (AID 1159580);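 further: tested at 20 µM; growth read once vehicle control cultures reached saturation at 30 °C; 1 = growth at the plate median or of vehicle wells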
Conditions: S. cerevisiae deletion strains, growth OD
[1] = locus YAL013W, strain DEP1, stronger effect = lower value
[2] = locus YCL061C, strain MRC1, stronger effect = lower value
[3] = locus YGR078C, strain PAC10, stronger effect = lower value
[4] = locus YHR030C, strain SLT2, stronger effect = lower value
[5] = locus YJL095W, strain BCK1, stronger effect = lower value
[6] = locus YJL187C, strain SWE1, stronger effect = lower value
[7] = locus YMR307W, strain GAS1, stronger effect = lower value
[8] = locus YNL322C, strain KRE1, stronger effect = lower value
[9] = locus YPL055C, strain LGE1, stronger effect = lower value
[10] = locus YPL241C, strain CIN2, stronger effect = lower value
[11] = locus YBR229C, strain ROT2, stronger effect = lower value
[12] = locus YDL101C, strain DUN1, stronger effect = lower value
[13] = locus YEL061C, strain CIN8, stronger effect = lower value
[14] = locus YGR229C, strain SMI1, stronger effect = lower value
[15] = locus YJR043C, strain POL32, stronger effect = lower value
[16] = locus YKL190W, strain CNB1, stronger effect = lower value
[17] = locus YLR039C, strain RIC1, stronger effect = lower value
[18] = locus YLR262C, strain YPT6, stronger effect = lower value
[19] = locus YOL006C, strain TOP1, stronger effect = lower value

Measured: normalized growth

Nc1nnc(-c2cccc(Cl)c2Cl)c(N)n1
inactive: [1] 0.995 | locus YAL021C, strain ccr4, stronger effect = lower value 1.01 | locus YAL026C, strain drs2, stronger effect = lower value 1.02 | locus YAL030W, strain snc1, stronger effect = lower value 1.03 | locus YAL040C, strain CLN3, stronger effect = lower value 0.986 | locus YBL061C, strain skt5, stronger effect = lower value 1.02 | locus YBR009C, strain hhf1, stronger effect = lower value 1.03 | locus YBR023C, strain chs3, stronger effect = lower value 1.02 | locus YBR171W, strain sec66, stronger effect = lower value 1.04 | locus YBR231C, strain swc5, stronger effect = lower value 1.03 | locus YBR279W, strain paf1, stronger effect = lower value 1.02 | locus YCL011C, strain gbp2, stronger effect = lower value 1.02 | locus YCL016C, strain dcc1, stronger effect = lower value 1.01 | locus YCL061C, strain MRC1 (second series), stronger effect = lower value 1.01 | [2] 1.02 | locus YCL069W, strain vba3, stronger effect = lower value 1.02 | locus YCR088W, strain abp1, stronger effect = lower value 1.02 | locus YDL005C, strain med2, stronger effect = lower value 1.02 | locus YDL040C, strain nat1, stronger effect = lower value 1.02 | locus YDR001C, strain nth1, stronger effect = lower value 1.02 | locus YDR069C, strain doa4, stronger effect = lower value 1.04 | locus YDR137W, strain rgp1, stronger effect = lower value 1.02 | locus YDR159W, strain sac3, stronger effect = lower value 1.03 | locus YDR195W, strain ref2 1.03 | locus YDR297W, strain sur2, stronger effect = lower value 1.02 | locus YDR334W, strain swr1, stronger effect = lower value 1.02 | locus YDR335W, strain msn5, stronger effect = lower value 1.02 | locus YDR363W, strain ESC2, stronger effect = lower value 0.985 | locus YDR392W, strain spt3, stronger effect = lower value 0.987 | locus YEL003W, strain gim4, stronger effect = lower value 1.02 | locus YEL037C, strain rad23, stronger effect = lower value 1.01 | locus YEL061C, strain CIN8 (second series), stronger effect = lower value 1.02 | locus YER002W, strain NOP16, stronger effect = lower value 0.976 | locus YER015W, strain faa2, stronger effect = lower value 1.03 | locus YER016W, strain bim1, stronger effect = lower value 1.02 | locus YER111C, strain swi4, stronger effect = lower value 1.03 | locus YER155C, strain BEM2 (second series), stronger effect = lower value 1.04 | locus YFR010W, strain ubp6, stronger effect = lower value 1.01 | locus YGL167C, strain pmr1, stronger effect = lower value 1.02 | locus YGL173C, strain kem1, stronger effect = lower value 1.03 | locus YGL227W, strain vid30, stronger effect = lower value 1.03 | locus YGL240W, strain doc1, stronger effect = lower value 1.03 | locus YGL253W, strain hxk2, stronger effect = lower value 1.02 | [3] 1.01 | locus YHR013C, strain ard1, stronger effect = lower value 1.05 | locus YHR027C, strain rpn1, stronger effect = lower value 1.02 | [4] 1 | locus YHR079C, strain IRE1, stronger effect = lower value 0.995 | locus YHR142W, strain chs7, stronger effect = lower value 1.02 | locus YJL092W, strain hpr5, stronger effect = lower value 1.01 | locus YJL095W, strain BCK1 (second series), stronger effect = lower value 1.02 | [5] 0.997 | locus YJL115W, strain asf1, stronger effect = lower value 1.03 | locus YJL129C, strain trk1, stronger effect = lower value 1.04 | locus YJL154C, strain vps35, stronger effect = lower value 1.02 | locus YJL164C, strain tpk1, stronger effect = lower value 1.02 | locus YJL166W, strain qcr8, stronger effect = lower value 1.03 | [6] 1.02 | locus YJR066W, strain TOR1, stronger effect = lower value 0.949 | locus YKL160W, strain elf1, stronger effect = lower value 1.03 | locus YKR026C, strain gcn3, stronger effect = lower value 1 | locus YKR091W, strain srl3, stronger effect = lower value 1.02 | locus YLL001W, strain dnm1, stronger effect = lower value 0.997 | locus YLL026W, stronger effect = lower value 1.02 | locus YLL041C, strain sdh2, stronger effect = lower value 1.02 | locus YLR027C, strain aat2, stronger effect = lower value 1.03 | locus YLR113W, strain HOG1, stronger effect = lower value 0.966 | locus YLR221C, strain rsa3, stronger effect = lower value 1.02 | locus YLR258W, strain gsy2, stronger effect = lower value 1.02 | locus YLR262C, strain YPT6 (second series), stronger effect = lower value 1.02 | locus YLR320W, strain mms22, stronger effect = lower value 1.03 | locus YLR342W, strain FKS1, stronger effect = lower value 1.02 | locus YLR357W, strain rsc2, stronger effect = lower value 1.07 | locus YLR370C, strain arc18, stronger effect = lower value 1.02 | locus YLR384C, strain iki3, stronger effect = lower value 1.02 | locus YML120C, strain ndi1, stronger effect = lower value 0.994 | locus YMR058W, strain fet3, stronger effect = lower value 1.02 | locus YMR125W, strain sto1, stronger effect = lower value 1.05 | locus YMR129W, stronger effect = lower value 1.02 | locus YMR205C, strain PFK2, stronger effect = lower value 1.03 | locus YMR231W, strain pep5, stronger effect = lower value 1.01 | [7] 1.01 | locus YNL071W, strain lat1, stronger effect = lower value 1.01 | locus YNL175C, strain NOP13, stronger effect = lower value 0.986 | locus YNL183C, strain NPR1, stronger effect = lower value 0.949 | locus YNL197C, strain WHI3, stronger effect = lower value 0.991 | locus YNL209W, strain ssb2, stronger effect = lower value 1.02 | locus YNL224C, strain SQS1, stronger effect = lower value 0.981 | locus YNL248C, strain rpa49, stronger effect = lower value 1.02 | locus YNL322C, strain KRE1 (second series), stronger effect = lower value 1.02 | [8] 1.01 | locus YNR049C, strain mso1, stronger effect = lower value 1.03 | locus YOR001W, strain rrp6, stronger effect = lower value 1.02 | locus YOR070C, strain gyp1, stronger effect = lower value 1.02 | locus YOR080W, strain dia2, stronger effect = lower value 1.03 | locus YOR083W, strain WHI5 (second series), stronger effect = lower value 0.992 | locus YOR083W, strain WHI5, stronger effect = lower value 1.01 | locus YOR106W, strain vam3, stronger effect = lower value 1.03 | locus YOR231W, strain MKK1, stronger effect = lower value 1.01 | locus YOR265W, strain rbl2, stronger effect = lower value 1.02 | locus YOR270C, strain vph1, stronger effect = lower value 1.08 | locus YOR290C, strain snf2, stronger effect = lower value 1.04 | locus YPL051W, strain arl3, stronger effect = lower value 1.02 | [9] 0.994 | locus YPL078C, strain atp4, stronger effect = lower value 1.01 | locus YPL106C, strain sse1, stronger effect = lower value 1.02 | locus YPL240C, strain hsp82, stronger effect = lower value 1.02 | [10] 1 | locus YPL256C, strain CLN2, stronger effect = lower value 0.989

CSC(=NCc1cccnc1)NC#N
inactive: [1] 0.991 | [11] 1 | [2] 1 | [12] 1 | locus YDR150W, strain NUM1, stronger effect = lower value 0.997 | [13] 0.993 | [3] 1 | [14] 1 | [4] 1.01 | locus YHR087W, strain rtc3, stronger effect = lower value 1 | [6] 0.994 | [15] 0.986 | locus YJR075W, strain HOC1, stronger effect = lower value 0.998 | [16] 0.998 | [17] 1 | locus YLR058C, strain SHM2 (second series), stronger effect = lower value 0.992 | locus YLR085C, strain ARP6, stronger effect = lower value 1.02 | [18] 1.01 | locus YML094W, strain GIM5, stronger effect = lower value 1.06 | locus YMR219W, strain ESC1, stronger effect = lower value 1 | locus YMR263W, strain SAP30, stronger effect = lower value 0.992 | locus YNL153C, strain GIM3, stronger effect = lower value 1.01 | locus YNL298W, strain CLA4 (second series), stronger effect = lower value 1.01 | [8] 0.998 | locus YNR030W, strain Alg12, stronger effect = lower value 1 | [19] 1.03 | [9] 0.994 | [10] 0.987 | locus YPR135W, strain CTF4, stronger effect = lower value 1.01

COC(=O)C[C@H]1C(C)(C)C(=O)[C@@H]2CC3=C4CC(OC)O[C@@H](c5ccoc5)[C@]4(C)CCC3[C@@]1(C)C2=O (stereo partly specified)
inactive: locus YBR021W, strain FUR4, stronger effect = lower value 1.01 | [11] 0.994 | locus YCL029C, strain bik1, stronger effect = lower value 0.987 | locus YDL035C, strain GPR1, stronger effect = lower value 1.02 | locus YDL074C, strain BRE1, stronger effect = lower value 1.01 | [12] 1.01 | locus YDL134C, strain PPH21, stronger effect = lower value 1 | locus YDL185W, strain tfp1, stronger effect = lower value 1 | locus YDL192W, strain arf1, stronger effect = lower value 1 | locus YDR101C, strain arx1, stronger effect = lower value 0.995 | locus YDR162C, strain NBP2, stronger effect = lower value 1 | locus YDR318W, strain mcm21, stronger effect = lower value 0.998 | locus YDR388W, stronger effect = lower value 0.991 | locus YDR502C, strain sam2, stronger effect = lower value 0.989 | [13] 0.999 | locus YER110C, stronger effect = lower value 0.994 | locus YER155C, strain BEM2, stronger effect = lower value 1.01 | locus YER167W, strain BCK2, stronger effect = lower value 1.01 | locus YGL078C, strain dbp3, stronger effect = lower value 1.01 | locus YGL086W, strain mad1, stronger effect = lower value 0.995 | locus YGL248W, strain PDE1, stronger effect = lower value 1.01 | [3] 1.01 | locus YGR135W, strain pre9, stronger effect = lower value 0.99 | [14] 1.03 | locus YGR252W, strain gcn5, stronger effect = lower value 1.01 | [4] 1 | locus YHR079C, strain IRE1 (second series), stronger effect = lower value 0.996 | locus YHR094C, strain hxt1, stronger effect = lower value 0.993 | locus YHR129C, strain ARP1, stronger effect = lower value 1.01 | locus YHR200W, strain rpn10, stronger effect = lower value 0.997 | locus YIL066C, strain RNR3, stronger effect = lower value 1.01 | locus YIL073C, strain SPO22, stronger effect = lower value 0.995 | locus YIL125W, strain kgd1, stronger effect = lower value 0.998 | locus YIR030C, strain dcg1, stronger effect = lower value 1 | [5] 1.01 | locus YJL134W, strain LCB3, stronger effect = lower value 1.01 | locus YJL168C, strain set2, stronger effect = lower value 0.996 | locus YJL187C, strain SWE1 (second series), stronger effect = lower value 1.01 | [15] 1.02 | locus YKL009W, strain mrt4, stronger effect = lower value 0.984 | locus YKL068W, stronger effect = lower value 1 | locus YKL085W, strain MDH1 (second series), stronger effect = lower value 1 | locus YKL085W, strain MDH1, stronger effect = lower value 1 | [16] 1.01 | locus YKR001C, strain vps1, stronger effect = lower value 1 | [17] 0.969 | locus YLR058C, strain SHM2, stronger effect = lower value 1 | locus YLR102C, strain apc9, stronger effect = lower value 1 | [18] 0.982 | locus YLR268W, strain sec22, stronger effect = lower value 1.01 | locus YLR330W, strain CHS5, stronger effect = lower value 1 | locus YLR342W, strain FKS1 (second series), stronger effect = lower value 0.991 | locus YLR371W, strain rom2, stronger effect = lower value 1 | locus YLR418C, strain cdc73, stronger effect = lower value 0.992 | locus YML016C, strain PPZ1, stronger effect = lower value 1 | locus YML032C, strain rad52, stronger effect = lower value 0.997 | locus YML124C, strain tub3, stronger effect = lower value 1 | locus YMR078C, strain ctf18, stronger effect = lower value 0.99 | locus YMR223W, strain ubp8, stronger effect = lower value 1.01 | [7] 1.03 | locus YNL067W, strain RPL9B, stronger effect = lower value 1.01 | locus YNL233W, strain BNI4, stronger effect = lower value 1.04 | locus YNL250W, strain rad50, stronger effect = lower value 0.986 | locus YNL271C, strain bni1, stronger effect = lower value 1 | locus YNL298W, strain CLA4, stronger effect = lower value 0.984 | locus YNL307C, strain MCK1, stronger effect = lower value 0.985 | locus YNR052C, strain pop2, stronger effect = lower value 1.01 | [19] 1.06 | locus YOL012C, strain htz1 1.32 | locus YOL147C, strain pex11, stronger effect = lower value 0.995 | locus YOR061W, strain CKA2, stronger effect = lower value 0.999 | locus YOR069W, strain VPS5, stronger effect = lower value 1.01 | locus YOR136W, strain idh2, stronger effect = lower value 0.999 | locus YOR144C, strain elg1, stronger effect = lower value 0.988 | locus YOR184W, strain ser1, stronger effect = lower value 1.01 | locus YOR316C, strain cot1, stronger effect = lower value 1 | [9] 1.03 | [10] 1 | locus YPR119W, strain clb2, stronger effect = lower value 1.01 | locus YPR141C, strain kar3, stronger effect = lower value 0.999 | locus YPR163C, strain tif3, stronger effect = lower value 0.996 | locus YPR167C, strain met16, stronger effect = lower value 1 | strain wtn01, stronger effect = lower value 1.01
